Results filed as inconclusive are left out. Entries that show only a call come without a potency. The source made the active and inactive calls. Calls follow the shape of the dose curve; as a rule, active = well fitted inhibition curve with a large enough effect; inconclusive = small, poorly fitted or top-dose-only effect; inactive = no such curve, though single readings can be large or run the other way.

The target in the assay is Retinaldehyde dehydrogenase 3 (Homo sapiens) (UniProt P47895). In words: qHTS for Inhibitors of the Aldehyde Dehydrogenase Family (ALDH1A3) Primary screen (AID 2061315). The conditions noted are these: ALDH inhibition qHTS; series mostly up to 56 µM.
Regarding `CC1(C)CCC[C@@]2(C)C1[C@H](OC(=O)/C=C/C=C/C(=O)O)C=C1COC(=O)[C@@]12O` (stereo partly drawn), the Potency entry is “inactive”. Still for that read-out and setting: under `CC12CCC(OC3OC(CO)C(O)C(OC4OC(CO)C(O)C(O)C4O)C3O)CC1=CCC1C2CCC2(C)/C(=C3/COC(=O)C3)CCC12O` (stereo not drawn) stands “inactive”; under `CC/C=C\[C@H](O)[C@H](O)C1=C(C)C(=O)[C@]2(O1)C(=O)N[C@@](OC)(C(=O)c1ccccc1)[C@@H]2O`, “inactive”; under `C=CC[N+]1([C@H]2C[C@H]3[C@@H]4CC[C@H]5C[C@H](OC(C)=O)[C@@H](N6CCCCC6)C[C@]5(C)[C@H]4CC[C@]3(C)[C@H]2OC(=O)CC)CCCCC1`, “inactive”. The same measure, in the same setting: the result for `C=C1CC2OC(=O)C(COC)C2C(OC(=O)/C(C)=C\C)CC2(C)OC1=CC2=O` (stereo not drawn) reads “inactive”.

As to `C=C1C[C@]23C[C@H]1CC[C@H]2[C@]1(C)CCC[C@@](C)(C(=O)O)[C@H]1[C@@H]3C(=O)O`, the Potency result is “inactive”. As to `c1cc(-c2cc(C3CCNCC3)[nH]n2)ccn1`, the Potency result was “inactive”. `O=C(/C=C/c1ccc(O)cc1)N[C@@H](Cc1ccc(O)cc1)C(=O)O`: the Potency result was “inactive”. For `C=C1Cc2c(Cl)cc3[nH]c4c5c3c2[C@@]2(O)[C@@H]1C[C@@H]2C(C)(C)O[C@H]5C1CC[C@@]2(O)[C@@]35O[C@@H]3[C@H]3OC(C)(C)[C@H]3O[C@H]5CC[C@]2(C)[C@@]41C` (stereo partly drawn), the Potency result was “inactive”.

For `C/C=C(\C)C(=O)O[C@@H](C)[C@H]1CC[C@]2(O)C3CCC4C[C@@H](OC5CC(OC)C(OC6CC(OC)C(OC7CC(OC)C(OC8OC(C)C(OC9OC(CO)C(O)C(O)C9O)C(OC)C8O)C(C)O7)C(C)O6)C(C)O5)CC[C@]4(C)C3[C@H](O)[C@@H](O)[C@]12C` (stereo partly drawn), the activity change, negative = inhibition was -5.31% [at 11.2 µM] (inactive). On to `Cc1cn2cc(CC(=O)N3CCC4(CC3)CN(Cc3ccc(-n5nccn5)cc3Cl)C4)nc2s1`, for which the Potency result was “inactive”.

`CCC(C)C(=O)OC[C@H]1O[C@H](O[C@H]2O[C@H](CO)[C@@H](O)[C@H](O)[C@H]2O)[C@H](O)[C@@H](O)[C@@H]1O` (stereo partly drawn): the Potency result is “inactive”. The same measure, in the same setting: under `COC(=O)CC[C@@H](C)C1CCC2C3CCC4C[C@H](OC(C)=O)CCC4(C)C3C[C@H](O)C21C` (stereo partly drawn) stands “inactive”; under `CC(=O)CCC1=C(C)C(O[C@@H]2O[C@H](CO)[C@@H](O)[C@H](O)[C@H]2O)C(O)CC1(C)C` (stereo partly drawn), “inactive”. Same read-out and setting: under `O=C(CCC1CCN(Cc2ccccc2)CC1)c1ccc2c(c1)NCCCC2` stands “inactive”; under `CC1OC(OC2C(OC3C(O[C@H]4CC[C@@]5(C)C(CC[C@]6(C)C5CC=C5C7CC(C)(C)CC(O)[C@]7(C)CC[C@]56C)C4(C)C)OC(C(=O)O)C(O)C3O)OCC(O)C2O)C(O)C(O)C1O` (stereo partly drawn), “inactive”. The same measure, in the same setting: the result for `CC(=O)C=C=C1C(C)(C)CC(O)CC1(C)O[C@@H]1O[C@H](CO[C@H]2OC[C@](O)(CO)[C@H]2O)[C@@H](O)[C@H](O)[C@H]1O` (stereo partly drawn) reads “inactive”.

`CC1OC(O[C@H]2CC[C@@]3(C)C(CC[C@]4(C)C3CC=C3C5CC(C)(C)CC[C@]5(C(=O)OC5OC(CO)C(OC6OC(COC7OCC(O)C(O)C7O)C(O)C(O)C6O)C(O)C5O)CC[C@]34C)C2(C)C)C(O)C(O)C1OC1OCC(OC2OCC(O)C(O)C2O)C(O)C1O` (stereo partly drawn): the activity change, negative = inhibition was 10.3% [at 11.2 µM] (inactive). Consider `COc1cccc(NCCC2(c3ccccc3)CC(C)(C)OC(C)(C)C2)c1`, for which the Potency entry is “inactive”. Consider `CC(C)C1NC(=O)C2CCCN2C1=O` (stereo not drawn), for which the Potency result was “inactive”. Same read-out and setting: under `COc1cc2c(c(OC)c1CC=C(C)C)C[C@H](c1ccc(O)c(CC=C(C)C)c1O)CO2` stands “inactive”.

In the case of `CC1CCC2(C(=O)OC3OC(CO)C(O)C(O)C3O)CCC3(C)C(=CCC4C5(C)CCC(O)C(C)(CO)C5CCC43C)C2C1(C)O` (stereo not drawn), the Potency result is “inactive”.

For `Cc1cc(-c2ncc(-c3cccnc3)cc2/C=C/c2ccccc2)cnc1-c1cccnc1`, the Potency entry was “inactive”. With `COC(=O)/C=C/C=C/C(=O)OC1C=C2COC(=O)C2(O)C2(C)CCCC(C)(C)C12` (stereo not drawn), the Potency entry is “inactive”. In the case of `CC(=O)OC1C(O)C(C)(O)C(/C=C/C(=O)O)C2(C)CCCC(C)(C)C12` (stereo not drawn), the Potency entry was “inactive”. The same measure, in the same setting: the result for `CCOc1ccc(-n2c(C(C)N(Cc3cccnc3)C(=O)Cc3ccc(F)c(C(F)(F)F)c3)nc3ncccc3c2=O)cc1` (stereo not drawn) reads “inactive”; that for `O=S(=O)(c1ccccc1)c1cnc2c(N3CCNCC3)cccc2c1`, “inactive”; that for `Cc1ncc([N+](=O)[O-])n1C[C@H](O)CN1CCOCC1`, “inactive”.
